Bcl-2 Bim block = human Bim-Bcl-2 interaction inhibition; Bead-based flow cytometry, Bim peptide-Bcl-2 binding; 0.06% of 190,000 active; inhibition, % at 10 µM; P10415; AID 950; in the data active means inhibition above about 40%;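 further: 0% = no compound wells with probe peptide and 100% = reference peptide inhibitor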
Bcl-B Bim block = disrupts Bim peptide binding to human Bcl-B; Q9HD36; bead-based flow cytometry; inhibition, % at 10 µM; 0.073% of 190,000 active; AID 951;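 further: 0% = tracer peptide without compound and 100% = reference inhibitor peptide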
Bim-Bfl-1 = inhibitors of Bim-Bfl-1 interaction, human | Q16548 | Bead-based flow cytometry, Bim-Bfl-1 binding inhibition | inhibition, % at 10 µM | 0.12% of 190,000 active;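 further: 0% = wells without compound plus tracer and 100% = blocker peptide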
PKD1 inh = inhibitors of human PKD1 kinase; Q15139; PKD1 kinase fluorescence polarization assay; inhibition, % (concentration not given with the values); 0.056% of 200,000 active; AID 797; in the data active means inhibition above about 50%
Target sequence (Q15139 whole entry, looked up): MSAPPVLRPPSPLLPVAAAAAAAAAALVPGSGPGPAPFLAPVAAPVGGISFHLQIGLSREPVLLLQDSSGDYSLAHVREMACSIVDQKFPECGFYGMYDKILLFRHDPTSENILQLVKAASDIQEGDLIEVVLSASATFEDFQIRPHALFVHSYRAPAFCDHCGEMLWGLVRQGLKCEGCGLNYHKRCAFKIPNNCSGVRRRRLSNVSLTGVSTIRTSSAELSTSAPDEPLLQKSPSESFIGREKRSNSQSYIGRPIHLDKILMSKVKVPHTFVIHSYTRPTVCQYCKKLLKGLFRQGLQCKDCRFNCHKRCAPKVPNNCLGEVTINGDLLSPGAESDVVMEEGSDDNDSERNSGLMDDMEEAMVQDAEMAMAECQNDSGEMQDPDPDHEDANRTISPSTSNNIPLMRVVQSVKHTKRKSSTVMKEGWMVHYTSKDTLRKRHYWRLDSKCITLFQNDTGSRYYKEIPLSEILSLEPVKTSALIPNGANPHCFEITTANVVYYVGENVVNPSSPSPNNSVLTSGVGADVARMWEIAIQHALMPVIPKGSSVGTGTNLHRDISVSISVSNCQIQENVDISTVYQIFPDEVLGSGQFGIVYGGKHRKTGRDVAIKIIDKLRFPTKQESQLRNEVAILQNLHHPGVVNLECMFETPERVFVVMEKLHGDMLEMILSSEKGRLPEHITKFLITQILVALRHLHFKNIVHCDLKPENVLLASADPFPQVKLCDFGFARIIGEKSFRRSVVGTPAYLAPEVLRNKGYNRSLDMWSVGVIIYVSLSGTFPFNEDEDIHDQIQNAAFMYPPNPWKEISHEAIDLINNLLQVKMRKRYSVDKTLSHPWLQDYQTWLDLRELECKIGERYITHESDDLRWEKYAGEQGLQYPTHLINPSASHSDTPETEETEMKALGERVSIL
Bcl-W Bim block = human Bim-Bcl-W interaction inhibition. inhibition, % at 10 µM. Q92843. bead-based flow cytometry, Bim peptide-Bcl-W binding. 0.02% of 190,000 active;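 further: 0% = bound tracer without compound and 100% = peptide blocker; higher means less fluorescent Bim peptide bound to Bcl-W beads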
Bim-Bcl-XL = human Bim-Bcl-XL interaction inhibition. Bim peptide-Bcl-XL binding, bead flow cytometry, fluorescence. 0.04% of 190,000 active. inhibition, % at 10 µM. Q07817
An asterisk follows results filed as active. Shown are actives, neighbours in structure and some others; about 0.24% of the full set was active somewhere. Unless noted, no stated cut-off is given here; in the data, active means inhibition above about 40%.

Results for COC(=O)c1c(NC(=O)C2C3CCC(C3)C2C(=O)O)sc2c1CCCCC2 (centres undefined) ?
Bcl-2 Bim block: -1; Bcl-B Bim block: -12; Bim-Bfl-1: -1; PKD1 inh: 79*; Bcl-W Bim block: 0; Bim-Bcl-XL: -2

Results for O=C(c1ccccc1)c1ccc2nc(-c3ccco3)c(-c3ccco3)nc2c1 ?
Bcl-2 Bim block: 26; Bcl-B Bim block: -9; Bim-Bfl-1: 47*; PKD1 inh: 5; Bcl-W Bim block: 26; Bim-Bcl-XL: 12

What do the screens show for `CCN(CC)S(=O)(=O)c1cccc(C(=O)N/N=C/c2ccc(O)c(O)c2O)c1`?
Bcl-2 Bim block: 33; Bcl-B Bim block: 43*; Bim-Bfl-1: 37; PKD1 inh: -5; Bcl-W Bim block: 38; Bim-Bcl-XL: 54*

How did C#CCn1c(=O)cc(C)c2ccccc21 do in these assays?
Bcl-2 Bim block: -4; Bcl-B Bim block: -4; Bim-Bfl-1: -5; PKD1 inh: -3; Bcl-W Bim block: 1; Bim-Bcl-XL: -1

What do the screens show for `CC1(C(=O)N(CC(=O)NC2CCCC2)Cc2ccco2)CC(=O)N=C2C=CC=CN21` (centres undefined)?
Bcl-2 Bim block: 88*; PKD1 inh: -2; Bcl-W Bim block: 23; Bim-Bcl-XL: 25

How did COC(=O)[C@@H](NC(=O)O[C@@H]1C(=O)c2cc(Br)ccc2O[C@H]1c1cccc(OC)c1)C(C)C do in these assays?
Bcl-2 Bim block: -3; Bcl-B Bim block: -3; Bim-Bfl-1: -2; PKD1 inh: -6; Bcl-W Bim block: -5; Bim-Bcl-XL: -2

How did O=C(O)c1ccc(NC2=C/C(=N/S(=O)(=O)c3ccccc3)c3ccccc3C2=O)cc1 do in these assays?
Bcl-2 Bim block: 12; Bcl-B Bim block: -21; Bim-Bfl-1: 47*; PKD1 inh: -2; Bcl-W Bim block: 19; Bim-Bcl-XL: 2

What do the screens show for `C#CCn1cc(C=C2C(=O)c3ccccc3C2=O)c2ccccc21`?
Bcl-2 Bim block: 58*; Bcl-B Bim block: 71*; Bim-Bfl-1: 39; PKD1 inh: 2; Bcl-W Bim block: 39; Bim-Bcl-XL: 24

How did O=C(O)Cc1ccc2oc(-c3cccnc3)nc2c1 do in these assays?
Bcl-2 Bim block: 0; Bcl-B Bim block: -2; Bim-Bfl-1: -5; PKD1 inh: -7; Bcl-W Bim block: 0; Bim-Bcl-XL: -1

How did C=CCn1c(C)c(C(C)=O)c(N2CCOCC2)nc1=S do in these assays?
Bcl-2 Bim block: 29; Bcl-B Bim block: 29; Bim-Bfl-1: 48*; PKD1 inh: -4; Bcl-W Bim block: 29; Bim-Bcl-XL: 38

What do the screens show for `COC(=O)c1c(NC(=O)COc2ncnc3ccccc23)sc(C)c1C`?
Bcl-2 Bim block: 38; Bcl-B Bim block: 55*; Bim-Bfl-1: 6; PKD1 inh: -5; Bcl-W Bim block: -4; Bim-Bcl-XL: -1

What do the screens show for `CN(C)CCCNC(=O)C(=O)NCC1CCCO1` (centres undefined)?
Bcl-2 Bim block: 3; Bcl-B Bim block: 1; Bim-Bfl-1: -1; PKD1 inh: -5; Bcl-W Bim block: 3; Bim-Bcl-XL: 1

How did Cc1ccc(-c2cc(C(F)F)nc(NCC3CCCO3)n2)cc1 (centres undefined) do in these assays?
Bcl-2 Bim block: -4; Bcl-B Bim block: 5; Bim-Bfl-1: -3; PKD1 inh: -5; Bcl-W Bim block: 0; Bim-Bcl-XL: 0

Results for Cc1cc(SCC(=O)NCCC2=CCCCC2)nc2ccccc12 ?
Bcl-2 Bim block: -7; Bcl-B Bim block: -22; Bim-Bfl-1: -3; PKD1 inh: 7; Bcl-W Bim block: -14; Bim-Bcl-XL: -19

Results for COC(=O)c1c(NC(=O)C2C3CCC(O3)C2C(=O)O)sc2c1CCCCCC2 (centres undefined) ?
Bcl-2 Bim block: 3; Bcl-B Bim block: -1; Bim-Bfl-1: 0; PKD1 inh: -7; Bcl-W Bim block: 0; Bim-Bcl-XL: 0

What do the screens show for `CC(=O)c1cccc(-n2nnnc2SCC(=O)N2CCCC2)c1`?
Bcl-2 Bim block: -5; Bcl-B Bim block: -9; Bim-Bfl-1: -8; PKD1 inh: -2; Bcl-W Bim block: 1; Bim-Bcl-XL: 0

Results for COCCn1c(Cc2ccccc2)nnc1SCc1ccc([N+](=O)[O-])cc1 ?
Bcl-2 Bim block: 12; Bcl-B Bim block: 9; Bim-Bfl-1: 18; PKD1 inh: 3; Bcl-W Bim block: 13; Bim-Bcl-XL: 16

What do the screens show for `CCOc1cc(S(=O)(=O)Nc2ccccn2)ccc1F`?
Bcl-2 Bim block: 89*; PKD1 inh: -7; Bcl-W Bim block: 22; Bim-Bcl-XL: 28

What do the screens show for `COc1ccc(CC(=O)OCC(=O)NCc2ccccc2Cl)cc1`?
Bcl-2 Bim block: 0; Bcl-B Bim block: -2; Bim-Bfl-1: -4; PKD1 inh: -1; Bcl-W Bim block: 0; Bim-Bcl-XL: 0

How did O=C(Nc1ccc2nc(-c3ccco3)c(-c3ccco3)nc2c1)NC1CC1 do in these assays?
Bcl-2 Bim block: 37; Bcl-B Bim block: 14; Bim-Bfl-1: 50*; PKD1 inh: -3; Bcl-W Bim block: 35; Bim-Bcl-XL: 20

Results for CC1CCN(CCCn2c(SCC(=O)Nc3ccccc3Cl)nc3ccccc3c2=O)CC1 ?
Bcl-2 Bim block: -1; Bcl-B Bim block: -1; Bim-Bfl-1: 0; PKD1 inh: 0; Bcl-W Bim block: -1; Bim-Bcl-XL: -1

How did CCOc1ccccc1NC(=O)COC(=O)C(CC)c1ccccc1 (centres undefined) do in these assays?
Bcl-2 Bim block: -5; Bcl-B Bim block: -6; Bim-Bfl-1: -9; PKD1 inh: -4; Bcl-W Bim block: -1; Bim-Bcl-XL: -2

What do the screens show for `COc1ccc(CNC(=O)C2Cc3ccccc3CN2C(=O)c2ccco2)cc1` (centres undefined)?
Bcl-2 Bim block: -4; Bcl-B Bim block: -2; Bim-Bfl-1: -5; PKD1 inh: 105*; Bcl-W Bim block: 0; Bim-Bcl-XL: -1

What do the screens show for `CC(C)(C)C1CCC(=NNC(=O)c2cc3c(s2)CCCC3)CC1` (centres undefined)?
Bcl-2 Bim block: 29; Bcl-B Bim block: 26; Bim-Bfl-1: 44*; PKD1 inh: 7; Bcl-W Bim block: 41*; Bim-Bcl-XL: 43*

What do the screens show for `Cc1cccn2c(=O)c3cc(C#N)c(=N)n(CCCN4CCOCC4)c3nc12`?
PKD1 inh: -5

Results for CCc1cccc(NC(=O)Cc2ccc(OC)c(OC)c2)c1 ?
Bcl-2 Bim block: -3; Bcl-B Bim block: -7; Bim-Bfl-1: -7; PKD1 inh: -9; Bcl-W Bim block: -1; Bim-Bcl-XL: -3

How did O=C(COc1ccccc1Br)NCc1ccccn1 do in these assays?
Bcl-2 Bim block: 71*; Bcl-B Bim block: 75*; Bim-Bfl-1: 44*; PKD1 inh: 2; Bcl-W Bim block: 5; Bim-Bcl-XL: 10

Bioassay records as filed in PubChem.
